# Source: the antibiotic and cytotoxicity screens of Wong et al. (2023)
# In all, about 39,000 compounds went through this assay and about 3,300 (8.5%) were called active. Shown is part of a subset that was picked to be rich in actives.
# System: HepG2
# Test: cytotoxicity call (relative viability < 0.9)
# Conditions: 10 µM
row,SMILES,cytotoxicity call
1,O=C(C[C@@H]1CC[C@@H]2[C@H](COC[C@@H](O)CN2S(=O)(=O)c2ccc(Cl)cc2)O1)N[C@@H]1CCN(Cc2ccccc2)C1,inactive
2,C[C@H]1CN([C@@H](C)CO)C(=O)c2cc(NC(=O)Nc3ccc(C(F)(F)F)cc3)ccc2O[C@H]1CN(C)S(=O)(=O)c1ccc(F)cc1,active
3,C[C@@H]1CN([C@H](C)CO)C(=O)c2cc(NC(=O)CCC(F)(F)F)ccc2O[C@@H](C)CCCCO[C@H]1CN(C)C(=O)Nc1ccc(C(F)(F)F)cc1,inactive
4,C[C@@H]1CN([C@@H](C)CO)C(=O)Cc2cc(NS(C)(=O)=O)ccc2O[C@H]1CN(C)S(=O)(=O)c1ccccc1,inactive
5,CCOC(=O)[C@H]1C/C=C/C[C@H](C(=O)OCC)C(=O)O[C@H]2[C@@H](OC)O[C@H](CO)[C@@H](OC(=O)Nc3ccc(Br)cc3)[C@@H]2OC1=O,active
6,COc1ccc(NC(=O)N(C)C[C@@H]2OCCCC[C@H](C)Oc3ccc(NC(=O)Nc4ccccc4)cc3C(=O)N([C@@H](C)CO)C[C@@H]2C)cc1,inactive
7,C[C@@H]1CCCCO[C@@H](CN(C)CC2CCCCC2)[C@@H](C)CN([C@H](C)CO)C(=O)c2cc(NC(=O)Cc3ccccc3)ccc2O1,inactive
8,C[C@H]1CN([C@@H](C)CO)C(=O)c2cccc(NC(=O)Nc3ccc(C(F)(F)F)cc3)c2O[C@H]1CN(C)Cc1ccc(C(F)(F)F)cc1,inactive
9,C[C@H](CO)N1C[C@H](C)[C@H](CN(C)C(=O)Nc2ccc(F)cc2)Oc2ccc(NS(C)(=O)=O)cc2CC1=O,inactive
10,Cc1cn([C@H]2C[C@H](O)[C@@H](CO)O2)c(=O)[nH]c1=O,inactive
11,CCOC(=O)C(=O)c1csc(NC=O)n1,inactive
12,C[C@H](CO)N1C[C@H](C)[C@@H](CN(C)Cc2ccc(C(=O)Nc3ccccc3N)cc2)Oc2ccc(NC(=O)NC3CCCCC3)cc2CC1=O,inactive
13,COc1ccc(S(=O)(=O)N(C)C[C@H]2OCCCC[C@@H](C)Oc3ccc(NC(=O)C4CCCCC4)cc3C(=O)N([C@H](C)CO)C[C@H]2C)cc1,inactive
14,Cc1noc(C)c1NC(=O)N(C)C[C@H]1Oc2c(NC(=O)C3CCOCC3)cccc2C(=O)N([C@@H](C)CO)C[C@@H]1C,inactive
15,C[C@H](NC(=O)C[C@@H]1C[C@@H]2c3cc(NC(=O)Nc4ccc(C(F)(F)F)cc4)ccc3O[C@@H]2[C@H](CO)O1)c1ccccc1,inactive
16,COc1ccc(CN(C)C[C@H]2OCCCC[C@H](C)Oc3ccc(NC(=O)Nc4ccccc4)cc3C(=O)N([C@H](C)CO)C[C@H]2C)cc1,inactive
17,Cc1ccc(S(=O)(=O)N(C)C[C@H]2Oc3cc(C#Cc4ccncc4)ccc3S(=O)(=O)N([C@@H](C)CO)C[C@@H]2C)cc1,active
18,CC(C)NC(=O)N(C)C[C@H]1OCc2cn(nn2)CCCC(=O)N([C@H](C)CO)C[C@@H]1C,inactive
19,CC(C)NC(=O)Nc1ccc2c(c1)CC(=O)N([C@@H](C)CO)C[C@H](C)[C@@H](CN(C)Cc1ccc(C(=O)O)cc1)O2,inactive
20,C[C@H](CO)N1C[C@H](C)[C@H](CN(C)Cc2ccc(Oc3ccccc3)cc2)Oc2ccc(NC(=O)Cc3cn(C)c4ccccc34)cc2C1=O,active
21,c1ccc(CNC2CCCCC2)nc1,inactive
22,C[C@@H]1CN([C@@H](C)CO)C(=O)c2cccc(NC(=O)C3CCCCC3)c2O[C@H]1CN(C)Cc1ccc(C(=O)Nc2ccccc2N)cc1,inactive
23,O=C(CCCCCNC(=O)OCc1ccc(CO[C@H]2C[C@@H](C3CCCCC3)C=C(C(=O)N3CCN(Cc4ccccc4)CC3)O2)cc1)NO,inactive
24,COc1ccc(NC(=O)Nc2ccc3c(c2)C(=O)N([C@@H](C)CO)C[C@H](C)[C@H](CN(C)Cc2ccc(-c4ccccc4)cc2)O3)cc1,inactive
25,COc1ccc(CN(CCN(C)C)c2ccccn2)cc1.O=C(O)C=CC(=O)O,inactive
26,COC1=C(OC)C(=O)C(CC=C(C)CCC=C(C)CCC=C(C)CCC=C(C)CCC=C(C)CCC=C(C)CCC=C(C)CCC=C(C)CCC=C(C)CCC=C(C)C)=C(C)C1=O,inactive

row,SMILES,cytotoxicity call
1,COc1ccc(NC(=O)Nc2ccc3c(c2)C(=O)N([C@H](C)CO)C[C@@H](C)[C@H](CN(C)S(=O)(=O)c2ccc(C)cc2)OCCCC[C@@H](C)O3)cc1,inactive
2,C[C@H](CO)N1C[C@H](C)[C@H](CN(C)S(C)(=O)=O)Oc2cc(C#Cc3ccc(F)cc3)ccc2S1(=O)=O,active
3,Cc1ccc(-c2cc(C(F)(F)F)nn2-c2ccc(S(N)(=O)=O)cc2)cc1,active
4,Cc1noc(C)c1NC(=O)Nc1cccc2c1O[C@H](CN(C)C(=O)Nc1cccc3ccccc13)[C@H](C)CN([C@H](C)CO)C2=O,inactive
5,C[C@H](CO)N1C[C@H](C)[C@@H](CN(C)Cc2ccc(C(F)(F)F)cc2)OCCCC[C@H](C)Oc2ccc(NC(=O)Cc3ccccc3)cc2C1=O,active
6,COCC#Cc1ccc2c(c1)O[C@@H](CN(C)S(=O)(=O)c1cccc(OC)c1)[C@H](C)CN([C@@H](C)CO)S2(=O)=O,inactive
7,COCCN1C(=O)C2=C(C1=O)[C@H]1N(C)c3ccccc3[C@@]13C[C@@H](CO)N(C(C)=O)C3=N2,inactive
8,C[C@@H]1CN([C@H](C)CO)S(=O)(=O)c2ccc(-c3ccccc3F)cc2O[C@@H]1CN(C)Cc1cncnc1,inactive
9,CC(C)(C)NCCCCOc1ccc(Cl)cc1C(C)(C)C,active
10,COc1ccccc1NC(=O)N(C)C[C@@H]1Oc2ncc(Br)cc2C(=O)N([C@H](C)CO)C[C@H]1C,inactive
11,C[C@H](CO)N1C[C@H](C)[C@@H](CN(C)S(=O)(=O)c2ccccc2)Oc2ccc(NC(=O)CCC(F)(F)F)cc2CC1=O,inactive
12,CN(Cc1cnc2nc(N)nc(N)c2n1)c1ccc(C(=O)N[C@@H](CCC(=O)O)C(=O)O)cc1,active
13,O=c1[nH]cc(F)c(=O)[nH]1 [listing 2 of 2 here],active
14,CCN(CC)CCOCCOC(=O)C1(c2ccccc2)CCCC1.O=C(O)CC(O)(CC(=O)O)C(=O)O,active
15,C[C@H]1CN([C@@H](C)CO)C(=O)c2cc(NC(=O)C3CCCCC3)ccc2O[C@@H]1CN(C)Cc1ccc(C(F)(F)F)cc1,inactive
16,Nc1c2c(nc3ccccc13)CCCC2,inactive
17,O=c1[nH]cc(F)c(=O)[nH]1 [listing 1 of 2 here],active
18,C[C@H](CO)N1C[C@H](C)[C@@H](CN(C)Cc2ccc(C(F)(F)F)cc2)Oc2ccc(NC(=O)Cc3ccccc3)cc2C1=O,inactive
19,COc1ccc(NC(=O)N(C)C[C@H]2Oc3ccc(NC(=O)CCN4CCOCC4)cc3CC(=O)N([C@H](C)CO)C[C@H]2C)cc1,inactive
20,O=C(C[C@@H]1CC[C@@H]2[C@H](COC[C@H](O)CN2S(=O)(=O)c2ccc(Cl)cc2)O1)N1CCc2ccccc2C1,inactive
21,C[C@@H]1CCCCO[C@@H](CN(C)S(=O)(=O)c2cccs2)[C@H](C)CN([C@H](C)CO)C(=O)c2cc(NC(=O)Cc3ccccc3)ccc2O1,active
22,C[C@@H]1CN([C@@H](C)CO)C(=O)c2cc(NC(=O)Nc3ccc(F)cc3)ccc2O[C@@H](C)CCCCO[C@H]1CN(C)C(=O)CCCN(C)C,inactive
23,C[C@@H]1CN([C@@H](C)CO)C(=O)c2cc(NC(=O)Nc3cccc4ccccc34)ccc2O[C@H]1CN(C)Cc1ccc(Cl)c(Cl)c1,inactive
24,C[C@@H]1CN([C@H](C)CO)C(=O)c2c(c3ccccc3n2C)-c2ccccc2CO[C@H]1CN(C)C(=O)[C@H](C)c1ccccc1,inactive
25,CO[C@H]1C[C@@H](C[C@@H](C)[C@H]2CC(=O)[C@@H](C)/C=C(\C)[C@@H](O)[C@@H](OC)C(=O)[C@@H](C)C[C@@H](C)/C=C/C=C/C=C(\C)[C@H](OC)C[C@H]3CC[C@@H](C)[C@@](O)(O3)C(=O)C(=O)N3CCCC[C@@H]3C(=O)O2)CC[C@@H]1OC(=O)C(C)(CO)CO,inactive
26,C[C@@H]1CCCCO[C@@H](CN(C)C(=O)C2CCCCC2)[C@@H](C)CN([C@@H](C)CO)C(=O)c2cc(NC(=O)NC3CCCCC3)ccc2O1,inactive

row,SMILES,cytotoxicity call
1,Cc1ccc(S(=O)(=O)Nc2ccc3c(c2)CC(=O)N([C@@H](C)CO)C[C@H](C)[C@H](CN(C)Cc2ccc(-c4ccccc4)cc2)O3)cc1,inactive
2,C[C@@H]1CCCCO[C@@H](CN(C)Cc2ccncc2)[C@H](C)CN([C@@H](C)CO)C(=O)c2cc(NC(=O)Nc3ccccc3)ccc2O1,inactive
3,CC(C)[Si]1(C(C)C)OCc2cc(-c3ccc(-c4ccc(Cl)c(Cl)c4)o3)nc(-c3ccccc3)c21,inactive
4,C[C@H](CO)N1C[C@H](C)[C@H](CN(C)Cc2ccc(C(=O)Nc3ccccc3N)cc2)Oc2ccc(NC(=O)Nc3ccccc3)cc2C1=O,inactive
5,C[C@@H]1CN([C@@H](C)CO)C(=O)c2cc(NC(=O)Nc3ccc(C(F)(F)F)cc3)ccc2O[C@@H](C)CCCCO[C@H]1CN(C)Cc1ccc(Cl)c(Cl)c1,inactive
6,Cc1noc(C)c1NC(=O)Nc1ccc2c(c1)C(=O)N([C@H](C)CO)C[C@H](C)[C@@H](CN(C)Cc1ccc(Cl)c(Cl)c1)O2,inactive
7,C[C@H]1C[C@@H]2[C@@H](C[C@@H]1C)N[C@@H]1C(=O)NC(=O)N[C@H]1N2C[C@H](O)[C@H](O)[C@H](O)CO,inactive
8,C[C@H](CO)N1C[C@H](C)[C@H](CN(C)C(=O)C2CCCCC2)OCCCC[C@H](C)Oc2ccc(NC(=O)CCC(F)(F)F)cc2C1=O,inactive
9,C[C@@H]1CN([C@H](C)CO)C(=O)Cc2cc(NC(=O)Nc3ccc(F)cc3)ccc2O[C@H]1CN(C)Cc1ccc(Cl)c(Cl)c1,inactive
10,CC(=O)N(C)CCc1ccc(C)[n+]([O-])c1,inactive
11,C[C@@H]1CCCCO[C@@H](CN(C)C(=O)CCC(F)(F)F)[C@@H](C)CN([C@@H](C)CO)C(=O)c2cc(NS(=O)(=O)c3ccc(F)cc3)ccc2O1,inactive
12,CCN1CCCC(OC(=O)C(c2ccccc2)c2ccccc2)C1.Cl (stereo unspecified),inactive
13,C[C@H](CO)N1C[C@H](C)[C@H](CN(C)CC2CCCCC2)OCCCC[C@H](C)Oc2ccc(NC(=O)NC3CCCCC3)cc2C1=O,inactive
14,COc1ccc(CN(C)C[C@H]2OCCCC[C@H](C)Oc3ccc(NC(=O)Nc4ccc(C(F)(F)F)cc4)cc3C(=O)N([C@@H](C)CO)C[C@H]2C)cc1,active
15,C[C@@H]1CN([C@@H](C)CO)C(=O)Cc2cc(NC(=O)C3CC3)ccc2O[C@@H]1CN(C)C(=O)Nc1ccccc1,inactive
16,C[C@H]1CN([C@@H](C)CO)C(=O)Cc2cc(NC(=O)NC3CCCCC3)ccc2O[C@@H]1CN(C)C(=O)Nc1cccc2ccccc12,inactive
17,C[C@@H]1CN([C@H](C)CO)C(=O)Cc2cc(NC(=O)C3CCCCC3)ccc2O[C@H]1CN(C)S(C)(=O)=O,inactive
18,C[C@H]1CN([C@@H](C)CO)C(=O)Cc2cc(NC(=O)CCCCCC(=O)Nc3ccccc3N)ccc2O[C@@H]1CN(C)CC1CCCCC1,inactive
19,C[C@@H]1CN([C@H](C)CO)C(=O)c2cccc(NS(C)(=O)=O)c2O[C@@H]1CN(C)Cc1ccc2c(c1)OCO2,inactive
20,CC(=O)N(O)CCCCNC(=O)CCC(=O)N(O)CCCCCNC(=O)CCC(=O)N(O)CCCCCN,inactive
21,O=C(C[C@H]1CC[C@H]2[C@@H](COC[C@H](O)CN2C(=O)Nc2ccc(Cl)c(Cl)c2)O1)NCc1ccc(Cl)c(Cl)c1,inactive
22,C[C@H](CO)N1C[C@H](C)[C@H](CN(C)Cc2ccccc2)OCCCC[C@H](C)Oc2ccc(NS(=O)(=O)c3ccc(Cl)cc3)cc2C1=O,inactive
23,CO[C@H]1CN(C)C(=O)c2ccc(NS(=O)(=O)c3cn(C)cn3)cc2OC[C@H](C)N(CC2CC2)C[C@@H]1C,inactive
24,O=C(C[C@H]1C[C@H]2c3cc(NC(=O)Cc4ccncc4)ccc3O[C@H]2[C@@H](CO)O1)NCc1ccc2c(c1)OCO2,inactive
25,C[C@H]1CN([C@@H](C)CO)C(=O)c2cc(NC(=O)Nc3ccc(C(F)(F)F)cc3)ccc2O[C@H]1CN(C)Cc1ccc(Cl)c(Cl)c1,active
